Compound activity from PubChem.
Most compounds without a hit are left out; they make up all but 1% or so of the library.
SNCA viab count: reduces viability of HEK-293 SNCA reporter cells; actives 0.12% (n = 150,000); Potency, µM (top dose mostly 57.1 µM), for inactives: at the top dose activity change, negative = cytotoxicity, usual class: cytotoxic; HEK-293-SNCA-luc viability, GF-AFC fluorescence, 24 h; AID 1671193;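 also: potency is read from the fitted curve at half-maximal effect; 0% = DMSO-treated cells and -100% = medium-only wells without cells; nearly all actives have a fitted effect of over 30% in size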
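Cytotoxicity counterscreen: after 24 h compound treatment of genome-edited SNCA-luciferase HEK-293 cells, live-cell protease substrate GF-AFC read by fluorescence after 30 min; activity scaled between DMSO (0%) and medium-only (-100%), curves Hill-fitted.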
IP6K1 inhibitor: inhibitors of human IP6K1; actives 0.81% (n = 140,000); Q92551; IP6K1 kinase, ADP-Glo luminescence, 2 h; hits give low values; activity change, % (series mostly up to about 58 µM); in the data active = activity change below about -25%
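ADP-Glo luminescence measures ADP made by human IP6K1 during a 2 h RT reaction with ATP/IP6 (mix at 1.3 mM/130 uM); top library doses 57.5 and 19.1 uM final.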
GPT2 inh: blocks human glutamate pyruvate transaminase 2; Q8TD30; AID 1671188; Recombinant GPT2, coupled pyruvate oxidase/HRP Amplex Red fluorescence; Potency, µM (titrated, usually from 57.7 µM), inactives show top-dose activity change, negative = inhibition, actives largely listed as inhibitors; actives 0.25% (n = 100,000); also: potency is read from the fitted curve at half-maximal effect; nearly all actives have a fitted effect of over 60% in size
Target sequence (Q8TD30 whole entry, looked up): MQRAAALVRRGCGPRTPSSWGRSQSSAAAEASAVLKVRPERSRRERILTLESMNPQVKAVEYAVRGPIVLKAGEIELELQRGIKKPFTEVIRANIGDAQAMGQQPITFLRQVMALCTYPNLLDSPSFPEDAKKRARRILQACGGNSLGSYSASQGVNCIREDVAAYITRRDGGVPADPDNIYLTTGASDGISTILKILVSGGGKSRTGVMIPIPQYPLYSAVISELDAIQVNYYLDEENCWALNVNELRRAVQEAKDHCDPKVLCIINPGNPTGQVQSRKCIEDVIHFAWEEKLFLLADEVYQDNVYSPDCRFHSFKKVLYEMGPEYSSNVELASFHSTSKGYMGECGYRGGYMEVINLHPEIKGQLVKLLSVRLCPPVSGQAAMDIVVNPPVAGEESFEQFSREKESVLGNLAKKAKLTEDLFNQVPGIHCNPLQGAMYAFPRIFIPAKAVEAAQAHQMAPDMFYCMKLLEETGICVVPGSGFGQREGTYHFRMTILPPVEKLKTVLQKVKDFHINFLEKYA
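Fluorescence of coupled pyruvate oxidase/HRP/Amplex Red system (50uM Amplex, 30 min, dark) reports pyruvate formed by GPT2. Enzyme reaction: 10ng/uL GPT2, 2mM L-alanine, 250uM a-KG, 30 min room temperature, pH 7.5; 50uM AOA control.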
SNCA expr inhib: reduces expression of the alpha-synuclein gene. HEK-293 SNCA-luciferase knock-in, luminescence, 24 h. Potency, µM (top dose mostly 57.2 µM), for the others: top-dose activity change, negative = inhibition, hits mostly inhibitors. actives 0.17% (n = 140,000). AID 1671194;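 also: potency is read from the fitted curve at half-maximal effect; plate controls were DMSO cells for no effect and cell-free wells for full effect; nearly all actives have a fitted effect of over 45% in size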
IP6K1 conf: confirmation of human IP6K1 inhibitors; shares compounds with IP6K1 inhibitor; recombinant IP6K1 kinase, ADP-Glo luminescence, 2 h; Potency, µM (titrated, usually from 49 µM), inactives show top-dose activity change, negative = inhibition, actives largely listed as inhibitors; actives 13% (n = 1,200); AID 1645852; also: potency is read from the fitted curve at half-maximal effect; nearly all actives have a fitted effect of over 65% in size
Active calls of the source: *; i = inactive; ? = inconclusive; . = no result shown; ! = repeats disagree; [ ] = dose if it differs, or a comment. Unless noted, calls follow the shape of the dose curve; as a rule, active = well fitted curve in the direction sought with a large enough effect; inconclusive = small, poorly fitted or top-dose-only effect, or another doubt; inactive = no such curve, though single readings can be large; an effect the other way counts as inactive or inconclusive. Unless noted, % is scaled to controls: 0 for no effect and ±100 for the full control effect.

SMILES	SNCA viab count	IP6K1 inhibitor	GPT2 inh	SNCA expr inhib	IP6K1 conf
CCc1ccccc1N(CC)C(=O)c1cc2c(s1)-c1ccccc1SC2	9.1%	-25.6*	.	18.0%	-5.5%
COc1ccc(-c2cc(N3CCN(C(=O)Cc4ccc(C)cc4)CC3)n[nH]2)cc1	0.4%	14.6	-11.5%	-2.7%	.
O=C(NCCNC(=O)c1ccc(C(F)(F)F)cc1)c1ccc(-c2cncnc2)cc1	.	-3.9	.	.	.
O=C(Nc1cccc(-c2ccc(N3CCOCC3)nn2)c1)Nc1cc(F)ccc1F	?	-13.3	-2.4%	?	.
Cn1cc(-c2cnc3[nH]cc(CC(=O)Nc4ccccc4Cl)c3c2)cn1	5.6%[87.6 µM]	-26.0*	-0.1%[88.5 µM]	43.8%[87.6 µM]	?
CN(C)C(C(=O)N1CCC(O)(c2ccccc2)CC1)c1cccc(F)c1 (stereo unspecified)	-7.4%	-9.1	i[11.5 µM]	14.3%	.
COc1cc(OC)cc(-c2nn(-c3ccc(C)cc3C)c(OC(C)=O)c2-c2ccc(NC(C)=O)cc2)c1	-18.6%	-17.4	12.6µM*	-24.9%	.
C[C@@H]1CN(c2cc(C3CC(O)C3)ncn2)C[C@H](C)O1 (stereo partly specified)	-3.3%	-30.7*	-29.4%[11.5 µM]	3.0%	-1.1%
Cc1cccc(N2CCN(C(=O)c3ccc4c(c3)N(C(=O)c3ccccc3)CC4)CC2)c1C	?	-1.8	0.8%	?	.
CCN1CCN(c2ncnc3c2CN(C2CCCCC2)C(=O)CN3C)CC1	-0.2%	14.7	-40.5%	8.1%	.
COc1ccc(OC(=O)c2nc(SCc3ccc(F)cc3)ncc2Cl)cc1	3.0%	-19.0	.	-7.6%	.
Cn1ncc2c(C(=O)NC3CCCC3)cc(-c3ccc(C(F)(F)F)cc3)nc21	.	-3.2	.	.	.
Cc1noc(C)c1[S+](=O)([O-])N1CCCC1C(=O)N1CCC(c2nc3ccncc3[nH]2)CC1 (stereo unspecified)	2.1%	-30.9*	i	34.2%	-13.8%
CC(C)CN(CCNC(=O)c1cn(C)c2ccc(S(=O)(=O)N3CCCC3)cc2c1=O)CC(C)C	-16.8%	29.0	.	32.1%	-7.6%
O=C(NCC1CC1)c1ccc2nnc(-c3ccc(Cl)cc3)n2c1	3.9%[87.6 µM]	7.8	4.0%[88.5 µM]	4.7%[87.6 µM]	.
O=C1c2c(O)ccc(O)c2C(=O)c2c(NCCNCCO)ccc(NCCNCCO)c21	?	-39.2*	10µM*!	1.21µM*!	?
O=C(NCCc1ccccn1)c1ccnc(-c2nnc3ccc(Nc4ccccc4)nn23)c1	-5.4%[87.6 µM]	-36.9*	-8.9%[88.5 µM]	-11.0%[87.6 µM]	?
COc1ccc(C(=O)Nc2nc3c(s2)C[C@@H]2[C@](C)(CO)[C@H](O)CC[C@@]2(C)[C@@H]3CC(=O)NCc2ccco2)cc1	-4.2%	-5.7	-5.2%	-10.2%	.
CCc1nn(CC(=O)NCCCc2ccccc2)c(=O)c2cc3ccccc3n12	4.3%	7.8	.	28.2µM*	.
COc1cccc(NC(=O)C2CCCN(S(=O)(=O)c3ccc4[nH]c(=O)ccc4c3)C2)c1 (stereo unspecified)	-10.0%	-32.6*	.	2.4%	-0.2%
Cc1ccc(CNS(=O)(=O)c2c(C)nc3sc(C)cn3c2=O)cc1	8.9%	-26.7*	.	-0.1%	5.1%
O=C(Nc1nnc(N2CCCC2)s1)Nc1cc(F)ccc1F	-5.7%	-12.4	.	47.1%	.
Cc1nc(-c2cccnc2)sc1C(=O)Nc1ccccc1-c1cn2c(CN3CCOCC3)csc2n1	29.7%	7.1	i	.	.
COc1ccc(-c2nc(SCC(=O)Nc3cccc(C(C)=O)c3)n[nH]2)cc1	-23.5%	-33.4*	.	-1.1%	?
Cc1ccc(CNC(=O)c2nc(SCc3ccc(C)cc3)ncc2Cl)cc1	8.8%	-6.5	.	?	.
SMILES	SNCA viab count	IP6K1 inhibitor	GPT2 inh	SNCA expr inhib	IP6K1 conf
COc1ccc(-n2cc(CN3CCCC(O)C3)c(-c3cccc(F)c3)n2)cc1 (stereo unspecified)	?	-1.2	-10.6%	66.8%	.
CNC(=O)N1CCCC1c1nc(C2CN(S(=O)(=O)c3c(C)noc3C)C2)no1 (stereo unspecified)	-0.1%	7.8	-20.5%	16.9%	.
C=C1C(=O)O[C@@H]2[C@H]3C(C)=CC(=O)C3=C(C)[C@@H](OC(=O)/C(C)=C\C)[C@H](O)[C@@H]12	?	8.5	4.9%[27.3 µM]	.	.
CO/N=C(\C(=O)N[C@@H]1C(=O)N2C(C(=O)O)=C(CSc3nc(=O)c(O)nn3C)CS[C@H]12)c1csc(N)n1	-18.1%[23.9 µM]	-78.9*	-3.2%	-6.8%[25.6 µM]	?
O=C(c1ccc(Cl)cc1)N1CCC2(CC1)CC(c1cccc(C(F)(F)F)c1)=NO2	.	7.1	.	.	.
CCOC(=O)c1ccc(NC(=O)CSc2nccn2-c2cc(C)cc(C)c2)cc1	0.2%	-27.4*	.	-11.3%	?
Cc1cc(C)c(CNC(=O)c2cc(-c3cccnc3)cc3c2OCCN3C)c(=O)[nH]1	-11.6%[87.6 µM]	-28.1*	4.6%[88.5 µM]	16.8%[87.6 µM]	-29.7%
COc1ccc(C2Cn3nnc(C(=O)N4CCN(C(=O)CCc5ccccc5)CC4)c3CO2)cc1 (stereo unspecified)	-4.4%	-25.5*	-4.8%	?	21.0%
O=C(NCc1ccco1)c1ccc2c(c1)N(Cc1ccccc1)C(=O)c1ccccc1S2	?	-27.5*	.	?	?
C=CCOCC(O)CN1CCC(=O)N(CC2CC2)Cc2cc(F)ccc21 (stereo unspecified)	.	-14.5	.	.	.
Cc1ccc2c(n1)N(C)[C@H](CO)CCN(Cc1ccc(Cl)cc1)C2	-0.8%[87.6 µM]	-5.2	?	-1.2%[87.6 µM]	.
CCc1nc2nc(C)cc(Nc3cccc(C)c3C)n2n1	-4.8%	-32.7*	.	19.9%	?
CCC1CN(C(=O)Nc2cc(OC)cc(OC)c2)c2ccccc2S1 (stereo unspecified)	4.0%	-23.6	.	-29.6%	.
CCN1CCN(C(c2ccc(C)cc2)c2sc3nc(-c4ccco4)nn3c2O)CC1 (stereo unspecified)	0.1%	12.3	.	40.5%	.
CCOc1ccc(C2Cn3nnc(-c4nc(-c5ccsc5)no4)c3CO2)cc1 (stereo unspecified)	-1.1%	-27.0*	-2.5%	30.7%	-13.7%
COc1ccc(C(=O)N2CCC(Cc3nc(C(C)C)no3)CC2)cc1OC	9.0%	-5.3	i	0.1%	.
CCN(C(=O)C(NS(=O)(=O)c1cccc2nsnc12)c1ccccc1)c1ccccc1 (stereo unspecified)	4.3%	-27.6*	.	-17.8%	-12.1%
COc1cccc(CNC(=O)c2ccc3nnc(Cc4ccco4)n3c2)c1	12.3%[87.6 µM]	-32.8*	3.0%[88.5 µM]	20.4%[87.6 µM]	?
CS(=O)(=O)N1CCC(Cc2ccc(C(=O)NCc3ccc(F)cc3)cc2)CC1	-7.6%	21.7	0.8%	-7.3%	.
Cc1ccc(C)c(N2CCN(c3ccc(NC(=O)c4cccs4)cc3C(=O)O)CC2)c1	0.7%	-32.6*	.	19.8%	?
c1ccc(CN2CC(CNc3cccnc3)C3(C2)CN(c2ccccc2)C3)cc1 (stereo unspecified)	-13.5%[87.6 µM]	-8.2	0.4%[88.5 µM]	-30.4%[87.6 µM]	.
COC(=O)c1cccc(NC2=NS(=O)(=O)c3ccccc32)c1	-14.6%	-39.5*	.	8.0%	?
CCc1cnn2c(NCc3ccc[n+]([O-])c3)cc(N3CCCC[C@@H]3CCO)nc12	?	.	i	0.0607µM*	.
CCOC(=O)c1cccc(NC(=O)N2Cc3ccccc3Oc3ncccc32)c1	?	-32.8*	.	-8.5%	-21.2%
